Test results reported in PubChem BioAssay (NCI).
Values joined by “and” are separate entries in the source; they are usually repeats but may differ in a detail not shown here. Identical values can stand only once. The panel holds about 79,000 compounds, 15% with a hit somewhere; the sample as a whole holds those more often. Some structures have more than one record in an assay (separate samples or runs), and their calls can disagree. Active and inactive are the calls of the source. Cut-off read from the data, not from the text of the source: active = growth inhibition above about 70%; inactive = the rest.

Assay: NCI Yeast Anticancer Drug Screen. Data for the sgs1 strain (AID 173);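 note: 0% = growth of vehicle-only control cultures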
Settings: S. cerevisiae sgs1 mutant, at 100.0 µM, stronger effect = higher value
Procedure, shortened: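 Growth of a yeast strain bearing a defined genetic alteration is measured after compound treatment. Inhibition is expressed relative to vehicle-only controls.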

Row | Compound | growth inhibition
1 | O=C1/C(=C/c2ccccc2)CCCC1CN1CCCCC1 (stereo not given) | 91% (active)
2 | C#CCN(Cc1ccc2nc(N)[nH]c(=O)c2c1)c1ccc(C(=O)NC(CCC(=O)O)C(=O)O)cc1 (stereo not given) | 75% (active)
3 | CCOC1(c2cccc([N+](=O)[O-])c2)c2ccccc2Oc2ccccc21 | 16% (inactive)
4 | O=C(O)CNC(=S)Nc1ccccc1 | 91% (active)
5 | N/C(=N/N=C/c1cc(Br)cc(Br)c1O)NO | 96% (active)
6 | C[Si](C)(C)/C=C/CCNC(C#N)c1ccccc1 (stereo not given) | 94% (active)
7 | CC1=C(C(=O)NCc2ccccc2)C(c2ccccc2)C(C(=O)NCc2ccccc2)=C(C)N1 | 93% (active)
8 | CCOC(=O)C(Br)C(Br)c1ccccc1Cl (stereo not given) | 99% (active)
9 | CCOC(=O)C1=C(C)NC(C)=C(C(=O)OCCNC(=O)c2ccc(N=[N+]=[N-])cc2)C1c1ccccc1C(F)(F)F (stereo not given) | 65% (inactive)
10 | Cc1cc(C)c(NC(=S)NC(=O)c2ccccc2)cc1C | -1% (inactive)
11 | CNCCCNc1c2ccccc2nc2cccc([N+](=O)[O-])c12 | 95% (active)
12 | COc1c(O)c(C=O)c(Br)c(C=O)c1O | 94% (active)
13 | Cc1c(C)c(C)c(CSC(=N)N)c(C)c1C | 98% (active)
14 | O=C(CSC(=S)N1CCCCC1)Nc1nc2c(s1)CCCC2 | 92% (active)
15 | CNC(=O)OCc1c(COC(=O)NC)c(-c2ccc(Cl)cc2)n2c1CCC2 | 89% (active)
16 | CC(=O)OC1CC2C(C)(C)C(=O)C=C[C@]2(C)C2CCC3(C)C(=CCC3[C@H](CO)C[C@H](O)C(=O)C(C)(C)O)[C@]12C (stereo not given in full) | 93% (active)
17 | CCCCCCOC(=O)NCCOC(=O)Nc1ccccc1 | 9% (inactive)
18 | C[C](C)(C)[Ge]([O][Ge]([c]1ccccc1)[c]1ccccc1)([O][Ge]([c]1ccccc1)[c]1ccccc1)[C](C)(C)C | 76% (active)

Row | Compound | growth inhibition
19 | CCc1c(Cl)c(C)cc(O)c1Cl | 91% (active)
20 | Cc1nc(Nc2ccccc2[N+](=O)[O-])sc1C(=O)CC(=O)C(=O)Nc1c(C(C)C)cccc1C(C)C | 6% (inactive)
21 | O=[N+]([O-])c1cccc2nc3ccccc3c(NCCCn3ccnc3[N+](=O)[O-])c12 | 93% (active)
22 | CCCCCCC(O)CNCc1ccnc2ccc(OC)cc12 (stereo not given) | 56% (inactive)
23 | Cc1c2cccc(Sc3ccccc3)c2c2c3c(cccc13)[S+](c1ccccc1)C2 (stereo not given) | 87% (active)
24 | C=C1CCC(O)C/C1=C/C=C1\CCCC2(C)C1CCC2C(C)CCCC(C)C (stereo not given) | 35% (inactive)
25 | NC1=NNC2(C(N)=N1)c1ccccc1-c1ccccc12 | 97% (active)
26 | COc1cc2cc3c4cc(OC)c(OC)cc4cc[n+]3c(C)c2cc1OC | -11% (inactive)
27 | COC(=O)NC1C(C)OC(OC2C/C=C(/C)C3C=CC4C(OC5CC(OC6CC(O)C(OC7CC(O)C(OC)C(C)O7)C(C)O6)C(O)C(C)O5)C(C)CC(C)C4C3(C)/C(O)=C3\C(=O)OC4(CC(C)C(CO)=CC4/C=C\2C)C3=O)CC1(C)[N+](=O)[O-] (stereo not given) | -10% (inactive)
28 | O=C1CSC(c2cccc(Cl)c2)N1c1ccc(-c2ccc(-n3c(-c4ccccc4)nc4ccccc4c3=O)cc2)cc1 (stereo not given) | 57% (inactive)
29 | CCOC(=O)C(C(=O)OCC)=P(c1ccccc1)(c1ccccc1)c1ccccc1 | 94% (active)
30 | COc1ccc(N=CN(C)C)c(C)c1 | 95% (active)
31 | Cc1cc(S(=O)(=O)Nc2nnc3cnc4ccccc4n23)c(S)cc1Cl | 58% (inactive)
32 | O=C(Oc1ccc2c(c1)CN(Cc1ccccc1)CO2)c1ccccc1 | 70% (active)
33 | CN(C)[C@@H]1C(=O)C(C(N)=O)=C(O)[C@@]2(O)C(=O)C3=C(O)c4c(O)cccc4C[C@H]3C[C@@H]12 | 99% (active)
34 | O=[N+]([O-])c1ccc2c(c1)/C(=N/N=C1c3ccccc3Cc3ccccc31)c1cc([N+](=O)[O-])cc([N+](=O)[O-])c1-2 | 95% (active)
35 | Cc1nc2c(Br)cc(Br)cc2c(=O)n1-c1ccccc1NC1OCC(O)C(O)C1O (stereo not given) | 88% (active)

Assay: NCI Yeast Anticancer Drug Screen. Data for the mlh1 rad18 strain (AID 175)
Settings: S. cerevisiae mlh1 rad18 strain growth inhibition; at 5.0 µM (retest, dose inferred, filed as 0.5); stronger effect = higher value
Procedure, shortened: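 Read-out is yeast growth inhibition, calculated against vehicle-only controls. The compound was applied to a strain engineered with DNA damage repair alterations.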

Row | Compound | growth inhibition
36 | O=C1/C(=C/c2ccccc2)CCCC1CN1CCCCC1 (stereo not given) | 43% (inactive)
37 | C#CCN(Cc1ccc2nc(N)[nH]c(=O)c2c1)c1ccc(C(=O)NC(CCC(=O)O)C(=O)O)cc1 (stereo not given) | 5% (inactive) and -8% (inactive)
38 | CCOC1(c2cccc([N+](=O)[O-])c2)c2ccccc2Oc2ccccc21 | 57% (inactive)
39 | O=C(O)CNC(=S)Nc1ccccc1 | 33% (inactive)
40 | C[Si](C)(C)/C=C/CCNC(C#N)c1ccccc1 (stereo not given) | 99% (active)
41 | CCCCCCCCCCCCCCCCOP(=O)(O)OCC(N)C(=O)O (stereo not given) | -26% (inactive)
42 | CC1=C(C(=O)NCc2ccccc2)C(c2ccccc2)C(C(=O)NCc2ccccc2)=C(C)N1 | 4% (inactive)
43 | O=[N+]([O-])c1cc(S(=O)(=O)Nc2ccccc2)ccc1Nc1ccccc1 | 33% (inactive)
44 | COc1cc2ccnc(-c3c4ccccc4c(N)c4c(OC)c(OC)ccc34)c2cc1OC | 23% (inactive)
45 | CCOC(=O)C(Br)C(Br)c1ccccc1Cl (stereo not given) | 39% (inactive)
46 | CCOC(=O)C1=C(C)NC(C)=C(C(=O)OCCNC(=O)c2ccc(N=[N+]=[N-])cc2)C1c1ccccc1C(F)(F)F (stereo not given) | 2% (inactive)
47 | Cc1cc(C)c(NC(=S)NC(=O)c2ccccc2)cc1C | -37% (inactive)
48 | CNCCCNc1c2ccccc2nc2cccc([N+](=O)[O-])c12 | 88% (active)
49 | COc1c(O)c(C=O)c(Br)c(C=O)c1O | 7% (inactive)
50 | Cc1c(C)c(C)c(CSC(=N)N)c(C)c1C | 44% (inactive)
51 | O=C(CSC(=S)N1CCCCC1)Nc1nc2c(s1)CCCC2 | 16% (inactive)
52 | CNC(=O)OCc1c(COC(=O)NC)c(-c2ccc(Cl)cc2)n2c1CCC2 | 4% (inactive)
53 | CC(=O)OC1CC2C(C)(C)C(=O)C=C[C@]2(C)C2CCC3(C)C(=CCC3[C@H](CO)C[C@H](O)C(=O)C(C)(C)O)[C@]12C (stereo not given in full) | -6% (inactive)

Row | Compound | growth inhibition
54 | CCCCCCOC(=O)NCCOC(=O)Nc1ccccc1 | 19% (inactive)
55 | CCc1c(Cl)c(C)cc(O)c1Cl | 35% (inactive)
56 | Cc1nc(Nc2ccccc2[N+](=O)[O-])sc1C(=O)CC(=O)C(=O)Nc1c(C(C)C)cccc1C(C)C | 4% (inactive)
57 | O=[N+]([O-])c1cccc2nc3ccccc3c(NCCCn3ccnc3[N+](=O)[O-])c12 | 26% (inactive)
58 | CCCCCCC(O)CNCc1ccnc2ccc(OC)cc12 (stereo not given) | 21% (inactive)
59 | Cc1c2cccc(Sc3ccccc3)c2c2c3c(cccc13)[S+](c1ccccc1)C2 (stereo not given) | 18% (inactive)
60 | C=C1CCC(O)C/C1=C/C=C1\CCCC2(C)C1CCC2C(C)CCCC(C)C (stereo not given) | 11% (inactive)
61 | NC1=NNC2(C(N)=N1)c1ccccc1-c1ccccc12 | -25% (inactive)
62 | COC(=O)NC1C(C)OC(OC2C/C=C(/C)C3C=CC4C(OC5CC(OC6CC(O)C(OC7CC(O)C(OC)C(C)O7)C(C)O6)C(O)C(C)O5)C(C)CC(C)C4C3(C)/C(O)=C3\C(=O)OC4(CC(C)C(CO)=CC4/C=C\2C)C3=O)CC1(C)[N+](=O)[O-] (stereo not given) | 27% (inactive)
63 | O=C1CSC(c2cccc(Cl)c2)N1c1ccc(-c2ccc(-n3c(-c4ccccc4)nc4ccccc4c3=O)cc2)cc1 (stereo not given) | 5% (inactive)
64 | COc1ccc(N=CN(C)C)c(C)c1 | 44% (inactive)
65 | Cc1cc(S(=O)(=O)Nc2nnc3cnc4ccccc4n23)c(S)cc1Cl | 8% (inactive)
66 | O=C(Oc1ccc2c(c1)CN(Cc1ccccc1)CO2)c1ccccc1 | -9% (inactive)
67 | CN(C)[C@@H]1C(=O)C(C(N)=O)=C(O)[C@@]2(O)C(=O)C3=C(O)c4c(O)cccc4C[C@H]3C[C@@H]12 | 38% (inactive)
68 | O=[N+]([O-])c1ccc2c(c1)/C(=N/N=C1c3ccccc3Cc3ccccc31)c1cc([N+](=O)[O-])cc([N+](=O)[O-])c1-2 | 27% (inactive)
69 | Cc1nc2c(Br)cc(Br)cc2c(=O)n1-c1ccccc1NC1OCC(O)C(O)C1O (stereo not given) | -23% (inactive) and 18% (inactive)
70 | Cc1cc(N(CCOS(C)(=O)=O)CCOS(C)(=O)=O)ccc1C=Nc1ccc(-c2nc(Cc3ccccc3)sc2C)cc1 | 78% (active) and -3% (inactive)
